Measured values from PubChem BioAssay (NCI).
This is part of a sample that, as a whole, favours compounds with a hit. Of some 79,000 tested, about 15% had one in any assay. A number with no mark means an inactive call. The source made the active and inactive calls. No stated cut-off is given here; in the data, active means growth inhibition above about 70%; inactive means the rest.

Legend:
[1] = NCI Yeast Anticancer Drug Screen. Data for the rad50 strain (AID 155);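 further: 0% = growth of vehicle-only cultures of the same strain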; settings: S. cerevisiae rad50 strain growth inhibition, active compounds read high
Outline: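 Yeast carrying a defined DNA repair defect were exposed to test compounds, and growth was compared with vehicle-treated controls to give percent inhibition.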

[2] = NCI Yeast Anticancer Drug Screen. Data for the mec2-1 strain (AID 157); settings: S. cerevisiae mec2-1 strain, active compounds read high
Outline: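 Yeast mec2-1 mutant treated with compound. Readout: growth inhibition vs vehicle controls.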

[3] = NCI Yeast Anticancer Drug Screen. Data for the sgs1 mgt1 strain (AID 161);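 further: 0% = growth of cultures given vehicle only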; settings: S. cerevisiae sgs1 mgt1 strain, active compounds read high
Outline: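 Test agents were incubated with a DNA-repair-mutant yeast strain. Growth was then read and compared against vehicle-treated controls.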

[4] = NCI Yeast Anticancer Drug Screen. Data for the cln2 rad14 strain (AID 165);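 further: 0% = growth equal to vehicle treated cultures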; settings: S. cerevisiae cln2 rad14 strain, active compounds read high
Outline: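 cln2 rad14 yeast strain; compound exposure; growth inhibition read vs vehicle controls.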

[5] = NCI Yeast Anticancer Drug Screen. Data for the bub3 strain (AID 167); settings: S. cerevisiae bub3 mutant strain, active compounds read high
Outline: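 Compounds were applied to a genetically altered yeast strain carrying a cell-cycle control defect. Growth inhibition was scored against vehicle-treated controls.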

[6] = NCI Yeast Anticancer Drug Screen. Data for the mlh1 rad18 strain (AID 175); settings: S. cerevisiae mlh1 rad18 strain growth inhibition, active compounds read high
Outline: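 Yeast w/ defined DNA-repair lesions; compound exposure; growth vs vehicle controls → % inhibition.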

[7] = at 5.0 µM (retest, dose inferred, filed as 0.5)
[8] = at 50.0 µM (retest, dose inferred, filed as 5.0)

SMILES | growth inhibition [1, 7] | growth inhibition [1, 8] | growth inhibition ([1]; at 50.0 µM) | growth inhibition [2, 7] | growth inhibition [2, 8] | growth inhibition ([2]; at 50.0 µM) | growth inhibition [3, 7] | growth inhibition [3, 8] | growth inhibition ([3]; at 50.0 µM) | growth inhibition [4, 7] | growth inhibition [4, 8] | growth inhibition ([4]; at 50.0 µM) | growth inhibition [5, 7] | growth inhibition [5, 8] | growth inhibition ([5]; at 50.0 µM) | growth inhibition [6, 7] | growth inhibition [6, 8] | growth inhibition ([6]; at 50.0 µM)
COc1ccc(C2c3cc4c(cc3OC(N3CCOCC3)C2C)OCO4)c(OC)c1 (configuration not stated) | -3% | 88% (active) | 95.9% (active) | -10% | 95% (active) | 94.9% (active) | 2% | 79% (active) | 80.8% (active) | 18% | 99% (active) | 73.2% (active) | 7% | 98% (active) | 98% (active) | -26% | 96% (active) | 97.4% (active)
O=C(N=Nc1c(O)[nH]c2ccccc12)C(O)(c1ccccc1)c1ccccc1 | 18% | 32% | -6.25% | 19% | 32% | -8.75% | 21% | 82% (active) | 80.7% (active) | 26% | 27% | 35.5% | 12% | 38% | 25.9% | 29% | 38% | 29.1%
O/N=C1/CCCC/C1=C/c1ccc(Cl)cc1 | -152% | -124% | 82.7% (active) | -48% | -53% | 53.4% | -63% | -23% | 74% (active) | -57% | -62% | 64.8% | -66% | -78% | 65.5% | -144% | -111% | 80% (active)
c1cc(SSc2ccncc2)ccn1 | 47% | 100% (active) | 51.1% | 50% | 100% (active) | 85.5% (active) | 55% | 100% (active) | 56.8% | 34% | 97% (active) | 42% | 45% | 69% | 92.6% (active) | 65% | 100% (active) | 82.1% (active)
C=CCSc1nc2ccc(N3C(=O)C=CC3=O)cc2s1 | 59% | 99% (active) | 94.7% (active) | 50% | 99% (active) | 98% (active) | 51% | 100% (active) | 97.5% (active) | 24% | 98% (active) | 96.5% (active) | 27% | 99% (active) | 99% (active) | 85% (active) | 97% (active) | 97.8% (active)
c1nc(N2CCOCC2)c2[nH]cnc2n1 | 5% | -5% | 22.1% | -1% | -7% | 8.05% | 0% | 4% | 12.2% | -1% | -13% | 36.5% | -2% | 8% | -5.75% | 5% | 5% | 17.4%
O=[N+]([O-])c1ccc(S(=O)(=O)N/N=C/C=C/c2ccccc2)cc1 | 6% | 13% | 71% (active) | 2% | 17% | 37% | 4% | 14% | 87.5% (active) | -4% | 16% | 48.3% | 6% | 36% | 48.6% | 6% | 39% | 75.5% (active)
Nc1ccc(Cl)c2ccccc12 | -1% | 42% | 84.2% (active) | -4% | 20% | 76.8% (active) | -5% | 12% | 71.2% (active) | 40% | 26% | 53.5% | 6% | 48% | 57.9% | -4% | 33% | 74.5% (active)
CC(C)C(OC(=O)c1ccc(NCC2=CC(=O)C=CC2=O)cc1)C(C)C | 22% | 37% | 17% | 15% | 40% | 11.3% | 23% | 53% | 73% (active) | 21% | 32% | 73.8% (active) | 27% | 61% | 70.5% (active) | 17% | 44% | -10.4%
CC([NH-])C(=O)O.[Cu+2].[NH-]C(Cc1cnc[nH]1)C(=O)O (configuration not stated) | -8% | 7% | 98.9% (active) | -4% | 0% | 99.3% (active) | -3% | 1% | 98.7% (active) | 4% | 12% | 96% (active) | -5% | -1% | 99% (active) | -7% | 2% | 98.7% (active)
N#CSc1ccc(O)cc1 | 0% | 95% (active) | 94.3% (active) | 1% | 97% (active) | 96.2% (active) | 4% | 97% (active) | 92.6% (active) | 3% | 97% (active) | 93.8% (active) | 0% | 96% (active) | 96.4% (active) | 1% | 95% (active) | 93.3% (active)
CC1(C)CC[C@]2(C(=O)O)[C@H](O)C[C@]3(C)C(=CC[C@@H]4[C@@]5(C)CC[C@H](OC6OCC(O)C(O)C6OC6OCC(O)C(O)C6OC6OCC(O)C(O)C6O)C(C)(C)[C@@H]5CC[C@]43C)[C@@H]2C1 (some centres not stated) | 5% | 7% | 51.9% | 12% | 54% | 57.1% | 8% | 33% | -13.4% | 14% | 100% (active) | 54% | 14% | 100% (active) | 48.8% | 5% | 53% | 52%
Nc1nc(-c2ccccn2)cc2c(Cl)cccc12 | 12% | 90% (active) | -2.3% | 23% | 96% (active) | -22.1% | 21% | 92% (active) | 11.7% | 13% | 75% (active) | 3.7% | -8% | 91% (active) | 17.6% | 34% | 96% (active) | 8.75%
Nc1nc(N)c(-c2cccc(C(F)(F)F)c2)c(Cc2cccc(C(F)(F)F)c2)n1 | -2% | 98% (active) | 99.6% (active) | 14% | 98% (active) | 99.3% (active) | -1% | 98% (active) | 99.3% (active) | 24% | 91% (active) | 98.9% (active) | -4% | 95% (active) | 99.2% (active) | 0% | 99% (active) | 99.6% (active)
CCCc1cc2c(cc1CS(=O)(=O)CC)OCO2 | -4% | 9% | -9.1% | -4% | -2% | 2.3% | -7% | -5% | 1.1% | -7% | 0% | 23.3% | 23% | 17% | 16.7% | -4% | -6% | 3.75%
COC(=O)C1C(C(=O)OC)C2(OC(c3ccc(Cl)cc3)=CC2=O)C12OC(c1ccc(Cl)cc1)=CC2=O (configuration not stated) | 2% | 74% (active) | 89.8% (active) | 12% | 99% (active) | 92% (active) | 12% | 96% (active) | 90% (active) | 4% | 63% | 89.8% (active) | -1% | 90% (active) | 92% (active) | 13% | 98% (active) | 87.2% (active)
CCCCCCCCCCCCCCCC(=O)N1CC[N+](C)(CC2=CC3(Cl)C(Cl)=C(Cl)C2(Cl)C3(Cl)Cl)CC1 (configuration not stated) | 99% (active) | 99% (active) | 98.8% (active) | 99% (active) | 99% (active) | 99.2% (active) | 98% (active) | 99% (active) | 99.2% (active) | 96% (active) | 98% (active) | 98.5% (active) | 99% (active) | 99% (active) | 98.8% (active) | 99% (active) | 99% (active) | 98.7% (active)
CSC(=S)N/N=C\C(O)C(O)C(O)C(O)CO (configuration not stated) | -2% | 9% | 97.6% (active) | -2% | 0% | 95.8% (active) | -2% | 1% | 95.2% (active) | 0% | 0% | 70.3% (active) | -1% | -2% | 96.3% (active) | -2% | 9% | 97.8% (active)
CSc1nc2nn(Cc3ccccc3)cc2c(=O)[nH]1 | -6% | 22% | -7.95% | 10% | 19% | -4.85% | 9% | 21% | 2.4% | 17% | 50% | -22.8% | 27% | 47% | -9.9% | 20% | 39% | 11.8%
